{
  "source": "PubChem BioAssay (EPA / NIEHS)",
  "note": "The source made the active and inactive calls. The calls were made as follows: active = hit-call score of the fitted dose curve at least 0.9, where 1 is the maximum; inactive = score below 0.9.",
  "data": [
    {"experiment": "CCTE_Harrill_HTTr_Viability_MCF7: CCTE's 6-hour Cell Viability Assessment for the High-Throughput Transcriptomics (HTTr) Platform, in MCF-7 cells cultured in DMEM + 10% fetal bovine serum, Harrill Lab (AID 2284010)", "how_it_was_run": "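Propidium iodide exclusion, imaged by high-content analysis, gauged viability after a six-hour exposure across eight concentrations. Cells were MCF-7 grown in DMEM with 10% fetal bovine serum; fits run in both directions against DMSO.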", "values": [
      {"smiles": "Brc1cc(Br)cc(Br)c1", "outcome": "inactive"},
      {"smiles": "c1ccc(Cc2ccccc2)cc1", "outcome": "inactive"},
      {"smiles": "CC(=O)C1=C(C)[C@@H]2C[C@@]3(C1)[C@H](C)CC[C@H]3C2(C)C", "outcome": "inactive"},
      {"smiles": "O=C(O)C1=NN(c2ccc(S(=O)(=O)O)cc2)C(=O)C1", "outcome": "inactive"},
      {"smiles": "CCCO", "outcome": "inactive"},
      {"smiles": "O=C1CCCCCCCCCCCC(=O)OCCO1", "outcome": "inactive"},
      {"smiles": "CC(C)Cc1ccccc1", "outcome": "inactive"},
      {"smiles": "O=c1cc(-c2ccc(O)cc2)oc2cc(O)cc(O)c12", "outcome": "inactive"},
      {"smiles": "CC(=O)OC/C=C(C)/C=C/C=C(C)/C=C/C1=C(C)CCCC1(C)C", "outcome": "inactive"},
      {"smiles": "COc1ccc(C(C)=O)cc1", "outcome": "inactive"},
      {"smiles": "CC(=O)CC(=O)N(C)C", "outcome": "inactive"},
      {"smiles": "NC(=O)c1c(Cl)cccc1Cl", "outcome": "inactive"},
      {"smiles": "Cc1cc(O)c2c(c1)C(=O)c1cc(O)cc(O)c1C2=O", "outcome": "inactive"},
      {"smiles": "CCCc1ccc(O)cc1", "outcome": "inactive"},
      {"smiles": "FC(F)(F)c1ccc(Cl)c(Cl)c1", "outcome": "inactive"},
      {"smiles": "CC1=CCC(C(C)(C)O)CC1", "note": "(centres undefined)", "outcome": "inactive"},
      {"smiles": "O=C1OC2(c3ccc(O)cc3Oc3cc(O)ccc32)c2ccccc21", "outcome": "inactive"},
      {"smiles": "c1coc(CNc2ncnc3nc[nH]c23)c1", "outcome": "inactive"},
      {"smiles": "Cc1cccc(C)c1", "outcome": "inactive"},
      {"smiles": "OC[C@H]1O[C@@H](O[C@H]2[C@H](O)[C@@H](O)[C@H](O)O[C@@H]2CO)[C@H](O)[C@@H](O)[C@H]1O", "outcome": "inactive"}
    ]},
    {"experiment": "CCTE_Harrill_HTTr_Apoptosis_MCF7: CCTE's 6-hour Apoptosis Assessment for the High-Throughput Transcriptomics (HTTr) Platform, in MCF-7 cells cultured in DMEM + 10% fetal bovine serum, Harrill Lab (AID 2284011)", "how_it_was_run": "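Cells are dosed with test chemicals at eight concentrations and imaged 6 hours later for caspase-3/7 activity using a green fluorogenic detection reagent. Activity is fitted in both directions against DMSO controls.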", "values": [
      {"smiles": "C=C(C)C(N)=O", "outcome": "inactive"},
      {"smiles": "Brc1cc(Br)cc(Br)c1", "outcome": "inactive"},
      {"smiles": "CC(O)CN", "note": "(centres undefined)", "outcome": "inactive"},
      {"smiles": "CCCCCCCCCO", "outcome": "inactive"},
      {"smiles": "c1ccc(Cc2ccccc2)cc1", "outcome": "inactive"},
      {"smiles": "CC(=O)C1=C(C)[C@@H]2C[C@@]3(C1)[C@H](C)CC[C@H]3C2(C)C", "outcome": "inactive"},
      {"smiles": "O=C(O)C1=NN(c2ccc(S(=O)(=O)O)cc2)C(=O)C1", "outcome": "inactive"},
      {"smiles": "CC(C)Cc1ccc(C(C)C(=O)O)cc1", "note": "(centres undefined)", "outcome": "inactive"},
      {"smiles": "CCCO", "outcome": "inactive"},
      {"smiles": "CC(=O)CCC(=O)O", "outcome": "inactive"},
      {"smiles": "OCC=Cc1ccccc1", "outcome": "inactive"},
      {"smiles": "O=C1CCCCCCCCCCCC(=O)OCCO1", "outcome": "inactive"},
      {"smiles": "CC(C)Cc1ccccc1", "outcome": "inactive"},
      {"smiles": "CCCCCCOC(C)=O", "outcome": "inactive"},
      {"smiles": "NC(=O)c1cnccn1", "outcome": "inactive"},
      {"smiles": "O=c1cc(-c2ccc(O)cc2)oc2cc(O)cc(O)c12", "outcome": "inactive"},
      {"smiles": "CCCCOCCOCCOCCO", "outcome": "inactive"},
      {"smiles": "CC(=O)OC/C=C(C)/C=C/C=C(C)/C=C/C1=C(C)CCCC1(C)C", "outcome": "inactive"},
      {"smiles": "COc1ccc(C(C)=O)cc1", "outcome": "inactive"},
      {"smiles": "CC(=O)CC(=O)N(C)C", "outcome": "inactive"},
      {"smiles": "NC(=O)c1c(Cl)cccc1Cl", "outcome": "inactive"},
      {"smiles": "Cc1cc(O)c2c(c1)C(=O)c1cc(O)cc(O)c1C2=O", "outcome": "inactive"},
      {"smiles": "CCCc1ccc(O)cc1", "outcome": "inactive"},
      {"smiles": "FC(F)(F)c1ccc(Cl)c(Cl)c1", "outcome": "inactive"},
      {"smiles": "CC1=CCC(C(C)(C)O)CC1", "note": "(centres undefined)", "outcome": "inactive"},
      {"smiles": "O=C1OC2(c3ccc(O)cc3Oc3cc(O)ccc32)c2ccccc21", "AC50": "0.171 µM (active)"},
      {"smiles": "c1coc(CNc2ncnc3nc[nH]c23)c1", "outcome": "inactive"},
      {"smiles": "Cc1cccc(C)c1", "outcome": "inactive"},
      {"smiles": "OC[C@H]1O[C@@H](O[C@H]2[C@H](O)[C@@H](O)[C@H](O)O[C@@H]2CO)[C@H](O)[C@@H](O)[C@H]1O", "outcome": "inactive"}
    ]}
  ]
}
